High-throughput results (PubChem)
This is a sample that favours compounds with a hit; in the whole collection about 2.4% have one here.
Pol eta inh-1 – qHTS for Inhibitors of Polymerase Eta; DNA polymerase eta (Homo sapiens), Q9Y253; recombinant Pol eta, fluorescent DNA replication assay; Potency, µM (titrated, usually from 114 µM), inactives show top-dose activity change, negative = inhibition, actives largely listed as inhibitors; hit rate 1.2% among 390,000; also: potency is read from the fitted curve at half-maximal effect; % is scaled to controls: 0 for no effect and ±100 for the full control effect
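Pol eta at 10 nM preincubated with compounds 15 min at room temperature; reaction started with fluorescent substrate (50 nM final) and read kinetically at 0 and 10 min.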
POLI inh – qHTS for Inhibitors of Polymerase Iota; hit rate 1% among 390,000; DNA polymerase iota (Homo sapiens), Q9UNA4; Pol iota fluorescent replication assay, 10 min; Potency, µM (series often up to 115 µM), for the others: top-dose activity, negative = inhibition, actives largely listed as inhibitors; also: potency is read from the fitted curve at half-maximal effect
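Pol iota at 10 nM preincubated 15 min with compounds at room temperature; reaction started with fluorescent substrate, 50 nM final. Fluorescence read kinetically at 0 and 10 min; buffer-only wells as negative control.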
FEN1 inhibitor – qHTS Assay for the Inhibitors of Human Flap endonuclease 1 (FEN1). P39748. Recombinant FEN1 flap cleavage, fluorescence, 15 min. Potency, µM (titrated, usually from 114 µM), for inactives: at the highest dose activity change, negative = inhibition, actives largely listed as inhibitors. hit rate 0.35% among 390,000; also: potency is read from the fitted curve at half-maximal effect; % is scaled to controls: 0 for no effect and ±100 for the full control effect; nearly all actives have a fitted effect of over 65% in size
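Read-out was taken twice, immediately and after 15 min, following addition of 50 nM substrate to 10 nM FEN1 that had sat with test compound for 15 min at room temperature. Curves came from a four-parameter Hill model.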
Pol kappa inh-1 – qHTS for Inhibitors of Polymerase Kappa; DNA polymerase kappa (Homo sapiens), Q9UBT6; purified Pol kappa, fluorescent DNA synthesis assay, 10 min; Potency, µM (titrated, usually from 107 µM), inactives show top-dose activity, negative = inhibition, actives largely listed as inhibitors; hit rate 0.53% among 400,000; AID 588579, 2011; also: potency is read from the fitted curve at half-maximal effect; % is scaled to controls: 0 for no effect and ±100 for the full control effect
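10 nM Pol kappa was preincubated with compounds for 15 min at room temperature. Reaction started with 50 nM (final) substrate. Fluorescence read kinetically at 0 and 10 min.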
POLB inh – qHTS Assay for Inhibitors of DNA Polymerase Beta | Pol beta primer extension/strand displacement, fluorescence kinetic | AID 485314, 2010 | P06746 | Potency, µM (titrated, usually from 114 µM), without a hit: at the top dose activity change, negative = inhibition, actives largely listed as inhibitors | hit rate 1.3% among 340,000; also: potency is read from the fitted curve at half-maximal effect; % is scaled to controls: 0 for no effect and ±100 for the full control effect
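Human Pol beta at 10 nM; strand-displacement substrate 50 nM final. Compound exposure 15 min at room temperature before start, reaction 10 min at room temperature.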
WRN helicase inh – qHTS for Inhibitors of WRN Helicase | WRN helicase unwinding, fluorescent forked duplex, kinetic | hit rate 0.46% among 360,000 | Potency, µM (highest dose often 114 µM), for inactives: at the top dose activity change, negative = inhibition, hits mostly inhibitors | Bifunctional 3'-5' exonuclease/ATP-dependent helicase WRN (Homo sapiens), Q14191 | AID 651768, 2012; also: potency is read from the fitted curve at half-maximal effect; % is scaled to controls: 0 for no effect and ±100 for the full control effect; nearly all actives have a fitted effect of over 55% in size
Target sequence (Q14191 whole entry, looked up): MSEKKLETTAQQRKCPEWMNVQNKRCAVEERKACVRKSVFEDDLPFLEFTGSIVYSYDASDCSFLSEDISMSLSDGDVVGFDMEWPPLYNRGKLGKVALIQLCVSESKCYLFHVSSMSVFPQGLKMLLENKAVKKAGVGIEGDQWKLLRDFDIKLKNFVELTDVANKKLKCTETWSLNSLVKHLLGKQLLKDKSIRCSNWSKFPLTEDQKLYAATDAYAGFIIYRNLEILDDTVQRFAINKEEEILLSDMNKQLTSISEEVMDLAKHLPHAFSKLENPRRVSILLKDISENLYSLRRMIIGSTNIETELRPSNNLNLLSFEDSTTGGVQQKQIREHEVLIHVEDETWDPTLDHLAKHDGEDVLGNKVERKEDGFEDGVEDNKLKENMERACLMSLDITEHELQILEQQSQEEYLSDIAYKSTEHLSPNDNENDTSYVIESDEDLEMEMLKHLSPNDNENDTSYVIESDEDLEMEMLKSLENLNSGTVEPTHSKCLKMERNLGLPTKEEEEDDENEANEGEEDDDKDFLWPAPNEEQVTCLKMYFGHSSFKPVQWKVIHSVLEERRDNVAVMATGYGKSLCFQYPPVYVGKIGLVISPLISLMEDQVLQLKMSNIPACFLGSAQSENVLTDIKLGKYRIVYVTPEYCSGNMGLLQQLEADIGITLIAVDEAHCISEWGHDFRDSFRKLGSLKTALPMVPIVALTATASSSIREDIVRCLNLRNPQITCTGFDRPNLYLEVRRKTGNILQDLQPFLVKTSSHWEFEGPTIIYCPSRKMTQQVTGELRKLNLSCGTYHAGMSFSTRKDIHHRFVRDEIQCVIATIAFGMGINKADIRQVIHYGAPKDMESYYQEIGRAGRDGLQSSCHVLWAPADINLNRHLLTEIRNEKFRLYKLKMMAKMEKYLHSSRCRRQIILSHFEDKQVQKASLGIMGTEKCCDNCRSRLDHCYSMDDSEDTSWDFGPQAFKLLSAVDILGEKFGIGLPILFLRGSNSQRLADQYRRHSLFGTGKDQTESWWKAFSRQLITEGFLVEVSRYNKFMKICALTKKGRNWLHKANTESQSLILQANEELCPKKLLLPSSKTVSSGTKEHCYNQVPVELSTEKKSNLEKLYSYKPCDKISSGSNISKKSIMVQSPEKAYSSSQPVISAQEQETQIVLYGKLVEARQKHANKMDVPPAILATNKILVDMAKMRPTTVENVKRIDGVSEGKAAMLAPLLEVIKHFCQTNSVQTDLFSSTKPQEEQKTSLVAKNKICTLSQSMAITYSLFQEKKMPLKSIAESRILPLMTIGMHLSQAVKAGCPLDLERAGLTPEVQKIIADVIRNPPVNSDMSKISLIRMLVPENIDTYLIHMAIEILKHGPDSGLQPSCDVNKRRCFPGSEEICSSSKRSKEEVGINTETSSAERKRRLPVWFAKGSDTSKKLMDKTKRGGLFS
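Screening of the MLSMR collection measured strand separation of a quenched forked DNA duplex (100 nM) by 20 nM WRN with 2 mM ATP, all final. Compounds were preincubated with enzyme 15 min at room temperature.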
GALK confirm – Confirmation Assay for Inhibitors of Human Galactokinase (GALK) | shares compounds with Pol eta inh-1 | purified GALK, Kinase-Glo ATP depletion luminescence | Potency, µM (series often up to 115 µM), for the others: at the top dose activity, negative = inhibition, actives largely listed as inhibitors | hit rate 70% among 150 | AID 2015, 2009
Redox cycling – Confirmatory Assay for Inhibitors of Human Galactokinase (GALK): Phenol-HRP redox assay counterscreen | AID 2035, 2009 | Potency, µM (top dose mostly 115 µM), inactives show at the highest dose activity change, negative = H2O2 signal, hits mostly inhibitors | shares compounds with Pol eta inh-1 | Phenol red-HRP H2O2 redox cycling, absorbance 600 nm | hit rate 40% among 150
HEK293 viability – Secondary Assay for Inhibitors of Human Galactokinase (GALK): HEK-293 Cell Viability Assay; shares compounds with Pol eta inh-1; HEK-293 viability, ATP luminescence (CellTiter-Glo), 24/48 h; Potency, µM (highest dose often 46.1 µM), without a hit: top-dose activity change, negative = cytotoxicity, hits mostly inhibitors; hit rate 10% among 170; AID 2547, 2010; also: potency is read from the fitted curve at half-maximal effect; % is scaled to controls: 0 for no effect and ±100 for the full control effect
Pol kappa inh-2 – qHTS for Inhibitors of Polymerase Kappa: Confirmatory Assay for Cherry-picked Compounds; shares compounds with Pol eta inh-1; purified Pol-kappa, fluorescent strand-displacement substrate; Potency, µM, actives largely listed as inhibitors; hit rate 76% among 920; also: potency is read from the fitted curve at half-maximal effect
Pol eta inh-2 – qHTS for Inhibitors of Polymerase Eta: Confirmatory Assay for Cherry-picked Compounds; Pol eta primer extension, TAMRA/BHQ fluorescence, 10 min; shares compounds with Pol eta inh-1; AID 720502, 2013; Potency, µM, hits mostly inhibitors; hit rate 64% among 2,600; also: potency is read from the fitted curve at half-maximal effect
An asterisk follows results filed as active; ? = inconclusive; . = not tested or not shown; [ ] = another dose, or the depositor's remark. Calls follow the shape of the dose curve; as a rule, active = well fitted curve in the direction sought with a large enough effect; inconclusive = small, poorly fitted or top-dose-only effect, or another doubt; inactive = no such curve, though single readings can be large; an effect the other way counts as inactive or inconclusive.

SMILES	Pol eta inh-1	POLI inh	FEN1 inhibitor	Pol kappa inh-1	POLB inh	WRN helicase inh	HEK293 viability	Pol eta inh-2	others
O=C(Nc1cc(Cl)cc(Cl)c1)c1cnn2c1NC(=C1CC1)C=C2C(F)F	.	23%	-4%	3%	.	.	.	.
C=CC(C)n1c(Br)nc2c1c(=O)[nH]c(=O)n2C (stereo not drawn)	-19%	66%	9%	-5%	1%	0%	.	.
CN(C)CCNC(=O)c1ccc2nc(Cc3ccccc3)oc2c1	-4%	11%	18%	-16%[60.1 µM]	3%	.	.	.
O=c1[nH]c(/C=C/c2cccc([N+](=O)[O-])c2)c([N+](=O)[O-])c(=O)[nH]1	25µM*	?	-3%	-3%	-21%	-5%[11.6 µM]	7%	.	GALK confirm=38µM*;Redox cycling=2%
c1ncc(CCCC2CCNCC2)[nH]1	.	.	.	12%[60.1 µM]	.	.	.	.
O=C(O)CN1C(=O)/C(=C\c2ccc(OC(=O)c3ccco3)cc2)SC1=S	-17%	?	-5%	-4%	-16%	-16%[57.1 µM]	.	.
CC(=O)COC(=O)C1CCN(S(=O)(=O)c2cc([N+](=O)[O-])ccc2Cl)CC1	32µM*	?	-11%	?	28µM*	0%[11.6 µM]	.	?
CN1CCN(CCCNC(=O)c2cc3c(-c4ccc(Cl)cc4)nn(C)c3s2)CC1	4%	-10%	?	-5%	?	25%	.	.
COc1cc(N(C)C)c(OC)cc1C=C1C=CC=C1	.	-4%	-26%	-15%	.	.	.	.
O=c1c(-c2cc(F)cc(F)c2)nc2cncnc2n1Cc1ccccc1	.	.	.	-5%[60.1 µM]	.	.	.	.
Nc1c(C=C2C=CC(=O)C=C2)c(=O)nc2sc(CC(=O)N3CCOCC3)nn12	?	-26%	9%	-32%	34%	-7%[11.6 µM]	.	76*
O=C(CNC(=O)C1CCCCC1)OCc1ccccc1	.	-19%	-6%	-12%	.	.	.	.
CCN(CC(=O)Nc1ccccc1C(F)(F)F)C(=O)CCc1nc2sc3c(c2c(=O)[nH]1)CCCC3	16µM*	28µM*	-10%	?	.	-3%[11.6 µM]	.	?
COc1cc(/C=C2\C(=N)N3N=C(S(=O)(=O)CC(C)C)SC3=NC2=O)ccc1OC(=O)c1ccco1	.	.	.	.	-22%	.	3%	.	GALK confirm=27µM*;Redox cycling=-4%
CCOc1ccc(-c2cc(C)n3nc(C(N)=O)cc3n2)cc1	22µM*	28µM*	0%	-18%	?	?	.	?
CCc1ccccc1NC(=O)c1noc2c1CC(C(C)(C)C)CC2 (stereo not drawn)	-7%	12%	-19%	8%	2%	.	.	.
Cc1ccc(C2N=C(Nc3nc4ccccc4o3)NC3=C2C(=O)CC(C)(C)C3)cc1 (stereo not drawn)	.	8%	-2%	11%	.	.	0%	.
N#Cc1ccccc1OCC(=O)NC(=O)NCc1ccco1	40µM*	?	8%	-39%	-29%	-11%[11.6 µM]	.	?
CCc1ccc(-n2nnnc2SCC(=O)Nc2ccc(NC(C)=O)cc2)cc1	-1%	9%	2%	1%	3%	3%	.	.
CCCCCCCC/C=C\CCCCCCCCOC[C@H](COP(=O)([O-])OCC[N+](C)(C)C)OC(C)=O	.	.	.	4%[19.4 µM]	.	.	.	.
O=C(NC1(O)C(=O)c2ccccc2C1=O)c1ccc(C(F)(F)F)cc1	45µM*	1.8µM*	-5%	-15%	34%	?	-7%	?	GALK confirm=19µM*;Redox cycling=11µM*
COc1ccc(/C=C2\SC(N)=NC2=O)cc1	-14%	99%	-3%	-14%	0%	-14%	.	.
COc1ccc(-c2nn(-c3ccccc3)cc2/C=C2/SC(=S)N(CCC(=O)O)C2=O)cc1	22µM*	?	79µM*	-34%	32µM*	50µM*	.	.	Pol kappa inh-2=17*
Oc1ccc(N=Nc2c(O)ccc3ccccc23)cc1	-8%	-2%	-21%	-7%	-14%	-26%	.	.
CC(CNC(=O)c1cccnc1)NC(=O)c1cccnc1 (stereo not drawn)	.	.	.	-2%[19.4 µM]	.	.	.	.
CCSc1ncc(Cl)c(C(=O)Nc2sc3c(c2C(=O)OC)CCCC3)n1	.	26%	14%	-12%	.	.	.	.
CCCCC1C(=O)CC[C@H]2[C@@H]1CC(=O)[C@@H]2C/C=C\CCCC(=O)O (stereo partly drawn)	?	?	-6%	-26%	26%	?	.	?
COC(=O)C1=C(O)/C(=C\c2ccc(CNS(=O)(=O)c3ccc(Cl)cc3)o2)N=C1C	?	?	-10%	79µM*	25µM*	?	.	?
CCC(=O)N1CCc2cc(Br)cc(S(=O)(=O)CCC(=O)NCCc3ccccc3Cl)c21	?	-15%	16%	-19%	?	.	.	76*	Pol kappa inh-2=34*
